# Laboratory results as given in PubChem BioAssay (NCATS).
# Results filed as inconclusive are left out. A call without a number means that no potency is given here. Values without a mark were called inactive. Activity calls are given as the source filed them. Calls follow the shape of the dose curve; as a rule, active = well fitted curve in the direction sought with a large enough effect; inconclusive = small, poorly fitted or top-dose-only effect, or another doubt; inactive = no such curve, though single readings can be large; an effect the other way counts as inactive or inconclusive.
# Key:
# JEG-3 = assay: Primary qHTS to identify gynecologic anti-cancer compounds using libraries of approved drugs and bioactive compounds (AID 1345084); conditions: Gynecologic cancer cell panel viability, ATPlite luminescence, 48 h; series mostly up to 57.5 µM; also: nearly all actives have a fitted effect of over 55% in size
# Outline: (§1)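 48 h compound exposure at 37 C, 5% CO2; five-point qHTS. ATPlite luminescence readout of cell ATP.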
# OV90 = assay: as above; conditions: Gynecologic cancer cell panel viability, ATPlite luminescence, 48 h; series mostly up to 57.5 µM
# Outline: as §1
# PA-1 = assay: as above; conditions: Gynecologic cancer cell panel viability, ATPlite luminescence, 48 h; series mostly up to 57.5 µM
# Outline: as §1
# SKOV3 = assay: as above; conditions: Gynecologic cancer cell panel viability, ATPlite luminescence, 48 h; series mostly up to 57.5 µM
# Outline: as §1
# Tov-21-G = assay: as above; conditions: Gynecologic cancer cell panel viability, ATPlite luminescence, 48 h; series mostly up to 57.5 µM
# Outline: as §1
# Tov112D = assay: as above; conditions: Gynecologic cancer cell panel viability, ATPlite luminescence, 48 h; series mostly up to 57.5 µM
# Outline: as §1
# [1] = Drug repurposing screens with cells derived from glioblastoma tumor samples (AID 1345199); conditions: GBM patient neurospheres viability, ATP luminescence, 48 h; also: nearly all actives have a fitted effect of over 40% in size
# Outline: (§2)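 Four patient lines of CD133+ GBM neurospheres were screened at several concentrations; hits were retested in those lines plus three slower-growing GBM lines, using 48-hour treatment and ATP-based viability.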
# astro = assay: as above; conditions: viability, ATP luminescence, 48 h; series mostly up to 45.9 µM
# Outline: as §2
# [2] = at 45.9 µM (top of the series), tumour line B
# [3] = at 45.9 µM (top of the series), tumour line D
# [4] = at 46.1 µM (top of the series), tumour line C
# [5] = at 46 µM (top of the series), tumour line A
# Potency is read from the fitted curve at half-maximal effect.
compound,measurement,setting,value
CC1=C(C)C(=O)C(CCCCC#CCCCC#CCO)=C(C)C1=O,Potency,JEG-3,inactive
same,Potency,OV90,inactive
same,Potency,PA-1,inactive
same,Potency,SKOV3,inactive
same,Potency,Tov-21-G,inactive
same,Potency,Tov112D,inactive
CN(C)CCN(Cc1cccs1)c1ccccn1,Potency,JEG-3,inactive
same,Potency,OV90,inactive
same,Potency,PA-1,inactive
same,Potency,SKOV3,inactive
same,Potency,Tov-21-G,inactive
same,Potency,Tov112D,inactive
same,"activity, negative = cell killing",[1]; [2],-18%
same,Potency,[1]; tumour line A,8.91 µM (active)
CCCC(C(=O)OCCN(CC)CC)(c1ccccc1)c1ccccc1,Potency,JEG-3,inactive
same,Potency,OV90,12.6 µM (active)
CN(C)[C@@H]1C(=O)C(C(N)=O)=C(O)[C@@]2(O)C(=O)C3=C(O)c4c(O)ccc(Cl)c4[C@@H](O)[C@H]3C[C@@H]12,Potency,JEG-3,inactive
same,Potency,OV90,inactive
same,Potency,PA-1,inactive
same,Potency,SKOV3,inactive
same,Potency,Tov-21-G,inactive
same,Potency,Tov112D,inactive
same,"activity, negative = cell killing",[1]; [2],-11.7%
same,"activity, negative = cell killing",[1]; [3],-27%
same,"activity, negative = cell killing",[1]; [4],-29.4%
C#CCN(C)CCCOc1ccc(Cl)cc1Cl,Potency,JEG-3,inactive
same,Potency,OV90,inactive
same,Potency,PA-1,inactive
same,Potency,SKOV3,inactive
same,Potency,Tov-21-G,inactive
same,Potency,Tov112D,inactive
same,"activity, negative = cell killing",[1]; [2],-0.374%
same,"activity, negative = cell killing",[1]; [3],-15.7%
same,"activity, negative = cell killing",[1]; [5],-39.4%
same,"activity, negative = cell killing",[1]; [4],-14.2%
CN(C)CCCN1c2ccccc2Sc2ccc(C(F)(F)F)cc21,Potency,JEG-3,inactive
Cc1ccc(Cl)c(Nc2ccccc2C(=O)O)c1Cl,Potency,JEG-3,inactive
same,Potency,OV90,inactive
same,Potency,PA-1,inactive
same,Potency,SKOV3,inactive
same,Potency,Tov-21-G,inactive
same,Potency,Tov112D,inactive
same,"activity, negative = cell killing",[1]; [2],-5.7%
same,"activity, negative = cell killing",[1]; [3],-0.35%
same,"activity, negative = cell killing",[1]; [5],-28.2%
same,"activity, negative = cell killing",[1]; [4],-24.9%
CCCOc1ccccc1-c1nc2n[nH]nc2c(=O)[nH]1,Potency,JEG-3,inactive
same,Potency,OV90,inactive
same,Potency,PA-1,inactive
same,Potency,SKOV3,inactive
same,Potency,Tov-21-G,inactive
same,Potency,Tov112D,inactive
same,"activity, negative = cell killing",[1]; [2],-4.45%
same,"activity, negative = cell killing",[1]; [3],-8.24%
same,"activity, negative = cell killing",[1]; [5],-28%
same,"activity, negative = cell killing",[1]; [4],-19%
CCn1cc(C(=O)O)c(=O)c2cc3c(cc21)OCO3,Potency,JEG-3,inactive
same,Potency,OV90,inactive
same,Potency,PA-1,inactive
same,Potency,SKOV3,inactive
same,Potency,Tov-21-G,inactive
same,Potency,Tov112D,inactive
same,"activity, negative = cell killing",[1]; [2],-1.33%
same,"activity, negative = cell killing",[1]; [3],-1.7%
same,"activity, negative = cell killing",[1]; [5],-12.9%
same,"activity, negative = cell killing",[1]; [4],-10%
same,Potency,astro,inactive
O=C(O)CN(CCN(CC(=O)O)CC(=O)O)CCN(CC(=O)O)CC(=O)O,Potency,JEG-3,inactive
same,Potency,OV90,inactive
same,Potency,PA-1,inactive
same,Potency,SKOV3,inactive
same,Potency,Tov-21-G,inactive
same,Potency,Tov112D,inactive
same,"activity, negative = cell killing",[1]; [2],-4.92%
same,"activity, negative = cell killing",[1]; [3],-0.113%
same,"activity, negative = cell killing",[1]; [4],-9.95%
O=C(O)CN(CCOCCOCCN(CC(=O)O)CC(=O)O)CC(=O)O,"activity change, negative = cytotoxicity",JEG-3,-5.11% [at 0.462 µM]
same,"activity change, negative = cytotoxicity",OV90,2.64% [at 0.462 µM]
same,"activity change, negative = cytotoxicity",PA-1,-1.54% [at 0.462 µM]
same,"activity change, negative = cytotoxicity",SKOV3,17.7% [at 0.462 µM]
same,"activity change, negative = cytotoxicity",Tov-21-G,1.63% [at 0.462 µM]
same,"activity change, negative = cytotoxicity",Tov112D,6.01% [at 0.462 µM]
same,"activity, negative = cell killing",[1]; [2],-21%
same,"activity, negative = cell killing",[1]; [3],-7%
same,"activity, negative = cell killing",[1]; [5],-22.8%
same,"activity, negative = cell killing",[1]; [4],4.28%
Nc1c2c(nc3ccccc13)CCCC2O (stereo not given),Potency,JEG-3,inactive
same,Potency,OV90,inactive
same,Potency,PA-1,inactive
same,Potency,SKOV3,inactive
same,Potency,Tov-21-G,inactive
same,Potency,Tov112D,inactive
same,"activity, negative = cell killing",[1]; [2],4.45%
same,"activity, negative = cell killing",[1]; [3],4.03%
same,"activity, negative = cell killing",[1]; [4],-7.2%
NC(=O)c1cn(Cc2c(F)cccc2F)nn1,Potency,JEG-3,inactive
same,Potency,OV90,inactive
same,Potency,PA-1,inactive
same,Potency,SKOV3,inactive
same,Potency,Tov-21-G,inactive
same,Potency,Tov112D,inactive
same,"activity, negative = cell killing",[1]; [2],-2.3%
same,"activity, negative = cell killing",[1]; [3],-3.04%
same,"activity, negative = cell killing",[1]; [5],-26.2%
same,"activity, negative = cell killing",[1]; [4],-19.6%
same,Potency,astro,inactive
CCOC(=O)c1cnc2c(cnn2CC)c1NN=C(C)C,Potency,JEG-3,inactive
same,Potency,OV90,inactive
same,Potency,PA-1,inactive
same,Potency,SKOV3,inactive
same,Potency,Tov-21-G,inactive
same,Potency,Tov112D,inactive
same,"activity, negative = cell killing",[1]; [2],-11.6%
same,"activity, negative = cell killing",[1]; [3],-28.3%
same,"activity, negative = cell killing",[1]; [4],-18.1%
same,Potency,[1]; tumour line A,11.2 µM (active)
C[N+](C)(C)CCCCCCCCCC[N+](C)(C)C,Potency,JEG-3,inactive
same,Potency,OV90,inactive
same,Potency,PA-1,inactive
same,Potency,SKOV3,inactive
same,Potency,Tov-21-G,inactive
same,Potency,Tov112D,inactive
same,"activity, negative = cell killing",[1]; [2],-8.43%
same,"activity, negative = cell killing",[1]; [3],-24.4%
same,"activity, negative = cell killing",[1]; [5],-24.5%
same,"activity, negative = cell killing",[1]; [4],-2.46%
NC(=O)c1ncn([C@@H]2O[C@H](CO)[C@@H](O)[C@H]2O)c1O,Potency,JEG-3,inactive
same,Potency,OV90,inactive
same,Potency,PA-1,inactive
same,Potency,SKOV3,inactive
same,Potency,Tov-21-G,inactive
same,Potency,Tov112D,inactive
same,"activity, negative = cell killing",[1]; [2],-12.1%
same,"activity, negative = cell killing",[1]; [3],11.4%
same,"activity, negative = cell killing",[1]; [5],-0.128%
same,"activity, negative = cell killing",[1]; [4],-22.4%
C[C@@H](O)[C@H]1C(=O)N2C(C(=O)O)=C(SCCN=CN)C[C@H]12,Potency,JEG-3,inactive
same,Potency,OV90,inactive
same,Potency,PA-1,inactive
same,Potency,SKOV3,inactive
same,Potency,Tov-21-G,inactive
same,Potency,Tov112D,inactive
same,"activity, negative = cell killing","[1]; at 20 µM (top of the series), tumour line C",-11.4%
same,"activity, negative = cell killing","[1]; at 21.2 µM (top of the series), tumour line B",-16.2%
same,"activity, negative = cell killing","[1]; at 21.2 µM (top of the series), tumour line D",-8.7%
same,"activity, negative = cell killing","[1]; at 21.3 µM (top of the series), tumour line A",-14.5%
c1cnc(N2CCN(Cc3ccc4c(c3)OCO4)CC2)nc1,Potency,JEG-3,inactive
same,Potency,OV90,inactive
same,Potency,PA-1,inactive
same,Potency,SKOV3,inactive
same,Potency,Tov-21-G,inactive
same,Potency,Tov112D,inactive
same,"activity, negative = cell killing",[1]; [2],-3.93%
same,"activity, negative = cell killing",[1]; [3],-6.17%
same,"activity, negative = cell killing",[1]; [4],-21.6%
